The results in this text go back to the supplement of paper PMC3545927.

The other results are listed elsewhere or left out. How many sequences the whole screen found active is unknown.

The assay concerns the target furin, P09958. Description: furin cleavage Z-score vs untreated control; higher = more cleavage, active = 3.5 or more, inactive = 1 or less, 8 variable residues between constant flanks. The gist of the method: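 Peptides 8 residues long, fused to a cDNA oligonucleotide, were fixed to magnetic beads by the N-terminus and exposed to purified furin. The 0.01 ml reactions contained 50 mM HEPES pH 7.5 with CaCl2 and NaCl at 1:10 enzyme:substrate and ran 7.5, 15 or 30 min. For the cleavage Z-score, log counts of sequenced released DNA were compared with furin-free reactions, lowess-adjusted and scaled by median absolute deviation.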

Sequence of furin, P09958 (P09958 whole entry, the tested form may be a part): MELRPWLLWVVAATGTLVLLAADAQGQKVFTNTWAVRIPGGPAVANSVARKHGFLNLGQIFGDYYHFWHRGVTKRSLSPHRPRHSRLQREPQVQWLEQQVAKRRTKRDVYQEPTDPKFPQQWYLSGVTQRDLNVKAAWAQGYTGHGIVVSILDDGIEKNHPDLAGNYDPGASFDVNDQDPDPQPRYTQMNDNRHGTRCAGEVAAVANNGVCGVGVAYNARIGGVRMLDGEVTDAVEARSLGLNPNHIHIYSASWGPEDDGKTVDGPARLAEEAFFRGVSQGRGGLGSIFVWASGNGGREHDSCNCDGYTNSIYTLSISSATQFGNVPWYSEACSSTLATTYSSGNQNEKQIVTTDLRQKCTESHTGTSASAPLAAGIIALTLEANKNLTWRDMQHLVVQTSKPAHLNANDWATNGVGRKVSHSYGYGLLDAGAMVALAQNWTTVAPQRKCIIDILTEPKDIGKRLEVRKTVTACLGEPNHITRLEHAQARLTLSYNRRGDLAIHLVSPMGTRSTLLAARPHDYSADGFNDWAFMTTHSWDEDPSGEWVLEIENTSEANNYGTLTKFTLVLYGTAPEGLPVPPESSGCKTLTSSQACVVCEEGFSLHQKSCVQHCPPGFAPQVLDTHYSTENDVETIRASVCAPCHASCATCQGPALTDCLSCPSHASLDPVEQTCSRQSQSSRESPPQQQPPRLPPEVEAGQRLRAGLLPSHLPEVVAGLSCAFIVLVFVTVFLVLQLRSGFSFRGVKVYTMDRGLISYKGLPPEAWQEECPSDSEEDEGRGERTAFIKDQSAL

B1: HC144 (peptide)
chain: CAEVVTLTWVAGNASASA
Regarding B1, the “furin cleavage Z-score” value (7.5 min) is 0.108 (inactive), the “furin cleavage Z-score” value (15 min) is 1.05 and the “furin cleavage Z-score” value (30 min) is -0.447 (inactive).

B2: HC1415 (peptide)
chain: CACSLTPPHSAGNASASA
Regarding B2, the “furin cleavage Z-score” value by setting is: (7.5 min) -1.29 (inactive); (15 min) -4.97 (inactive); (30 min) -1.14 (inactive).

B3: FS-100 (peptide)
chain: CATRSVRKRSAGNASASA
In the case of B3, the “furin cleavage Z-score” value is, setting by setting: (7.5 min) 10 (active); (15 min) 8.16 (active); (30 min) 6.31 (active).

B4: HC1335 (peptide)
chain: CATRSFGSSSAGNASASA
For B4, the “furin cleavage Z-score” value (7.5 min) was 0.518 (inactive), the “furin cleavage Z-score” value (15 min) was -0.799 (inactive) and the “furin cleavage Z-score” value (30 min) was -0.228 (inactive).

B5: FS-572 (peptide)
chain: CATSSSRKRSAGNASASA
With B5, the “furin cleavage Z-score” value was 1.17 (7.5 min), 0.258 (inactive) (15 min) and 1.99 (30 min).

B6: HC1508 (peptide)
chain: CAGYRRCRASAGNASASA
B6: the “furin cleavage Z-score” value reads like this: (7.5 min) 0.58 (inactive); (15 min) -0.0246 (inactive); (30 min) 0.472 (inactive).

B7: HC1311 (peptide)
chain: CAWKKPDYEPAGNASASA
Take B7: the “furin cleavage Z-score” value by setting is: (7.5 min) -0.0824 (inactive); (15 min) -0.0771 (inactive); (30 min) 0.0457 (inactive).

B8: HC166 (peptide)
chain: CANKRNTNRRAGNASASA
B8: the “furin cleavage Z-score” value runs as follows: (7.5 min) 0.476 (inactive); (15 min) 1.53; (30 min) -0.249 (inactive).

B9: FS-902 (peptide)
chain: CAYRHRKKRNAGNASASA
Consider B9, for which the “furin cleavage Z-score” value by setting is: (7.5 min) 2.85; (15 min) 1.03; (30 min) -0.551 (inactive).

B10: HC164 (peptide)
chain: CAPQKKNKRNAGNASASA
Consider B10, for which the “furin cleavage Z-score” value (7.5 min) was 5.11 (active), the “furin cleavage Z-score” value (15 min) was 6.33 (active) and the “furin cleavage Z-score” value (30 min) was 5.55 (active).

B11: FS-263 (peptide)
chain: CAKTTRKKRNAGNASASA
Consider B11, for which the “furin cleavage Z-score” value reads like this: (7.5 min) 7.57 (active); (15 min) 8.3 (active); (30 min) 5.21 (active).

B12: FS-2867 (peptide)
chain: CAKKKRMAMAAGNASASA
Turning to B12, the “furin cleavage Z-score” value is -0.103 (inactive) (7.5 min), 0.494 (inactive) (15 min) and 1.89 (30 min).

B13: HC1449 (peptide)
chain: CAARLIVFPDAGNASASA
In the case of B13, the “furin cleavage Z-score” value is -1.5 (inactive) (7.5 min), -0.858 (inactive) (15 min) and -0.313 (inactive) (30 min).

B14: FS-674 (peptide)
chain: CAKKMRVWRDAGNASASA
On to B14, for which the “furin cleavage Z-score” value is 4.34 (active) (7.5 min), 5.37 (active) (15 min) and 5.78 (active) (30 min).

B15: HC1322 (peptide)
chain: CAPVPPPRKKAGNASASA
For B15, the “furin cleavage Z-score” value was 0.00444 (inactive) (7.5 min), 1.55 (15 min) and 0.99 (inactive) (30 min).

B16: HC163 (peptide)
chain: CAPKPQKKNKAGNASASA
In the case of B16, the “furin cleavage Z-score” value reads like this: (7.5 min) -1.39 (inactive); (15 min) -0.337 (inactive); (30 min) -0.509 (inactive).

B17: HC165 (peptide)
chain: CAKKNKRNTNAGNASASA
On to B17, for which the “furin cleavage Z-score” value is 4.17 (active) (7.5 min), 6.77 (active) (15 min) and 5.31 (active) (30 min).

B18: HC2012 (peptide)
chain: CAVECCSMSYAGNASASA
With B18, the “furin cleavage Z-score” value is, setting by setting: (7.5 min) 0.483 (inactive); (15 min) 1.15; (30 min) 0.164 (inactive).

B19: HC352 (peptide)
chain: CAAETHVTGGAGNASASA
Take B19: the “furin cleavage Z-score” value by setting is: (7.5 min) -0.704 (inactive); (15 min) -0.0263 (inactive); (30 min) -0.814 (inactive).

B20: HC1250 (peptide)
chain: CASHITAEAAAGNASASA
With B20, the “furin cleavage Z-score” value (7.5 min) was -0.151 (inactive), the “furin cleavage Z-score” value (15 min) was -1.71 (inactive) and the “furin cleavage Z-score” value (30 min) is -1.91 (inactive).

B21: HC1435 (peptide)
chain: CADNVTPIDTAGNASASA
For B21, the “furin cleavage Z-score” value (7.5 min) is -0.0484 (inactive), the “furin cleavage Z-score” value (15 min) was -0.00567 (inactive) and the “furin cleavage Z-score” value (30 min) was -0.908 (inactive).

B22: HC515 (peptide)
chain: CAIASWAIKWAGNASASA
For B22, the “furin cleavage Z-score” value runs as follows: (7.5 min) -0.183 (inactive); (15 min) 0.294 (inactive); (30 min) -1.7 (inactive).

B23: HC505 (peptide)
chain: CALIHLHQNIAGNASASA
B23: the “furin cleavage Z-score” value by setting is: (7.5 min) 0.141 (inactive); (15 min) -1.53 (inactive); (30 min) 0.884 (inactive).

B24: HC2015 (peptide)
chain: CAVHCCSMSYAGNASASA
Take B24: the “furin cleavage Z-score” value is, setting by setting: (7.5 min) 0.313 (inactive); (15 min) -1.84 (inactive); (30 min) 0.688 (inactive).

B25: HC1161 (peptide)
chain: CAPQLPGIPFAGNASASA
As to B25, the “furin cleavage Z-score” value is, setting by setting: (7.5 min) -0.711 (inactive); (15 min) -1.22 (inactive); (30 min) 0.14 (inactive).

B26: HC1861 (peptide)
chain: CATNPCSGSWAGNASASA
For B26, the “furin cleavage Z-score” value by setting is: (7.5 min) -0.962 (inactive); (15 min) -0.755 (inactive); (30 min) -0.828 (inactive).

B27: HC2172 (peptide)
chain: CAEEVTSTWVAGNASASA
In the case of B27, the “furin cleavage Z-score” value was -0.33 (inactive) (7.5 min), 0.0818 (inactive) (15 min) and 0.598 (inactive) (30 min).

B28: FS-42 (peptide)
chain: CAKKMRNKRNAGNASASA
As for B28, the “furin cleavage Z-score” value was 10.5 (active) (7.5 min), 10.9 (active) (15 min) and 9.3 (active) (30 min).

B29: FS-1352 (peptide)
chain: CAKTLRTKRNAGNASASA
For the sequence B29, the “furin cleavage Z-score” value is, setting by setting: (7.5 min) 9.31 (active); (15 min) 8.38 (active); (30 min) 6.89 (active).

B30: HC2548 (peptide)
chain: CASTPCSAWLAGNASASA
In the case of B30, the “furin cleavage Z-score” value (7.5 min) is -0.0997 (inactive), the “furin cleavage Z-score” value (15 min) is -0.849 (inactive) and the “furin cleavage Z-score” value (30 min) is -0.533 (inactive).

B31: HC2431 (peptide)
chain: CADREVPCHRAGNASASA
Regarding B31, the “furin cleavage Z-score” value runs as follows: (7.5 min) 0.898 (inactive); (15 min) 1.78; (30 min) 1.29.

B32: HC54 (peptide)
chain: CATTPCSGSWAGNASASA
Consider B32, for which the “furin cleavage Z-score” value was -0.34 (inactive) (7.5 min), -3.09 (inactive) (15 min) and -0.396 (inactive) (30 min).

B33: HC444 (peptide)
chain: CAPPCVIGGAAGNASASA
Consider B33, for which the “furin cleavage Z-score” value is, setting by setting: (7.5 min) -0.324 (inactive); (15 min) -0.267 (inactive); (30 min) 0.0653 (inactive).

B34: FS-2801 (peptide)
chain: CARRRRYALSAGNASASA
As to B34, the “furin cleavage Z-score” value was 5.16 (active) (7.5 min), 9.42 (active) (15 min) and 8.62 (active) (30 min).

B35: FS-2235 (peptide)
chain: CARRRRYEGHAGNASASA
As for B35, the “furin cleavage Z-score” value is 0.411 (inactive) (7.5 min), 0.839 (inactive) (15 min) and -0.246 (inactive) (30 min).

B36: FS-1786 (peptide)
chain: CARRRRLRTAAGNASASA
Turning to B36, the “furin cleavage Z-score” value is 2.03 (7.5 min), 3.9 (active) (15 min) and 4.2 (active) (30 min).

B37: FS-2182 (peptide)
chain: CARRRRYKKKAGNASASA
Turning to B37, the “furin cleavage Z-score” value reads like this: (7.5 min) -0.133 (inactive); (15 min) -0.187 (inactive); (30 min) -0.000733 (inactive).

B38: FS-3232 (peptide)
chain: CARRRRYAVAAGNASASA
Turning to B38, the “furin cleavage Z-score” value is 4.58 (active) (7.5 min), 6.75 (active) (15 min) and 6.05 (active) (30 min).

B39: FS-1787 (peptide)
chain: CARRRRLYWGAGNASASA
Consider B39, for which the “furin cleavage Z-score” value runs as follows: (7.5 min) -0.939 (inactive); (15 min) 0.513 (inactive); (30 min) -1.89 (inactive).

B40: HC1587 (peptide)
chain: CALIARDQLEAGNASASA
As for B40, the “furin cleavage Z-score” value was 1.19 (7.5 min), -0.286 (inactive) (15 min) and 0.308 (inactive) (30 min).

B41: FS-15 (peptide)
chain: CACRARGMRAAGNASASA
On to B41, for which the “furin cleavage Z-score” value is -0.759 (inactive) (7.5 min), -0.9 (inactive) (15 min) and -0.752 (inactive) (30 min).

B42: FS-241 (peptide)
chain: CAGHSRSRRAAGNASASA
Consider B42, for which the “furin cleavage Z-score” value was 9.52 (active) (7.5 min), 9.9 (active) (15 min) and 7.81 (active) (30 min).

B43: FS-1591 (peptide)
chain: CAGRSRASRGAGNASASA
As to B43, the “furin cleavage Z-score” value (7.5 min) was 0.169 (inactive), the “furin cleavage Z-score” value (15 min) was 0.355 (inactive) and the “furin cleavage Z-score” value (30 min) is 0.871 (inactive).

B44: FS-658 (peptide)
chain: CAGRQRKPRPAGNASASA
Regarding B44, the “furin cleavage Z-score” value was -0.103 (inactive) (7.5 min), -1.02 (inactive) (15 min) and -0.398 (inactive) (30 min).

B45: FS-594 (peptide)
chain: CAGRSRRPRLAGNASASA
B45: the “furin cleavage Z-score” value by setting is: (7.5 min) 5.82 (active); (15 min) 7.31 (active); (30 min) 7.21 (active).

B46: FS-438 (peptide)
chain: CAGTQRLTRAAGNASASA
In the case of B46, the “furin cleavage Z-score” value was 5.42 (active) (7.5 min), 7.11 (active) (15 min) and 7.04 (active) (30 min).

B47: HC595 (peptide)
chain: CAGRDAVILLAGNASASA
As to B47, the “furin cleavage Z-score” value (7.5 min) was -0.947 (inactive), the “furin cleavage Z-score” value (15 min) is -0.587 (inactive) and the “furin cleavage Z-score” value (30 min) is -0.719 (inactive).

B48: FS-1205 (peptide)
chain: CAGRSRSRRAAGNASASA
As to B48, the “furin cleavage Z-score” value was 11.2 (active) (7.5 min), 9.2 (active) (15 min) and 6.8 (active) (30 min).
